Read-out in assay [1]: Monocyte Chemoattractant Protein-1 (MCP1), CCL2 (gene 6347)
Description: BSK_SAg_MCP1: BioMAP Diversity Plus: SAg Assay for Monocyte Chemoattractant Protein-1 (MCP1) Biomarker Activity (AID 2283090). The settings on record: primary human HUVEC with PBMC; actives raise or lower the signal. Put shortly:
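MCP-1 levels in the endothelial–PBMC SAg co-culture were quantified by ELISA at 24 h post-dosing; both increases and decreases versus DMSO scored. Cytotoxicity monitored by SRB total protein in parallel cultures.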

Read-out in assay [2]: E-selectin (Homo sapiens) (UniProt P16581)
In words: BSK_SAg_Eselectin: BioMAP Diversity Plus: SAg Assay for Eselectin Biomarker Activity (AID 2283091). The settings on record: primary human HUVEC with PBMC; actives raise or lower the signal. In outline:
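Primary human endothelial cells and peripheral blood mononuclear cells were co-cultured and exposed to chemical for 24 hours. E-selectin levels were then quantified by ELISA, with bidirectional curve fitting normalised to DMSO controls.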

Read-out in assay [3]: Monokine induced gamma interferon (MIG), CXCL9 (gene 4283)
In words: BSK_SAg_MIG: BioMAP Diversity Plus: SAg Assay for Monokine induced gamma interferon (MIG) Biomarker Activity (AID 2283092). The settings on record: primary human HUVEC with PBMC; actives raise or lower the signal. In outline: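 HUVEC plus human PBMC co-culture, chemicals dosed and MIG (CXCL9) quantified by ELISA at 24 h. Bidirectional curve fitting against DMSO as negative control and baseline, so both gain and loss of signal count as activity.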

The nature of assay [4]: BSK_SAg_PBMCCytotoxicity: PBMC Cytotoxicity Assessment in the BioMAP Diversity Plus: SAg Assay (AID 2283093).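 Further: PBMC viability measured as Alamar Blue reduction fluorescence at 546/580 nm; fitted both ways against DMSO so a hit may be loss or gain of signal.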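 On AC50: PBMC superantigen activated with SEB plus TSST-1 one hour after compound addition.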 The settings on record: primary human HUVEC with PBMC. Put shortly: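 Compound added to 75,000 PBMC/well for 1 h; SEB and TSST-1 then added at 20 ng/mL final each; 90 h incubation; Alamar Blue 6 h; read 546/580 nm ex/em. Activity fitted bidirectionally relative to DMSO baseline.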

Read-out in assay [5]: Interleukin-8 (IL8), CXCL8 (gene 3576)
In words: BSK_SAg_IL8: BioMAP Diversity Plus: SAg Assay for Interleukin-8 (IL8) Biomarker Activity (AID 2283094). The settings on record: primary human HUVEC with PBMC; actives raise or lower the signal. Put shortly:
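Human umbilical vein endothelial cells co-cultured with peripheral blood mononuclear cells; IL-8 measured by ELISA 24 h after chemical dosing. Bidirectional concentration-response fitting used DMSO as negative control and activity baseline.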

Assay [6] is described as follows: BSK_SAg_Proliferation: Cell Proliferation Assessment in the BioMAP Diversity Plus: SAg Assay (AID 2283095).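 Further: relative cell number as total protein by SRB absorbance in sub-confluent culture.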 The settings on record: primary human HUVEC with PBMC. Put shortly: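 Human umbilical vein endothelial cells co-cultured with peripheral blood mononuclear cells; total protein measured by sulforhodamine B staining (0.1% SRB after 10% TCA fixation), absorbance at 560 nm, at 96 h. Bidirectional fit against DMSO baseline.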

Assay [7] can be described thus: BSK_SAg_SRB: Viability Assessment in the BioMAP Diversity Plus: SAg Assay (AID 2283096).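 Further: cells read one day after compound addition; hits may be either gain or loss of signal compared with DMSO.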 The settings on record: primary human HUVEC with PBMC. Put shortly:
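Total protein by sulforhodamine B staining, 24 h after dosing, in HUVEC–PBMC co-culture; DMSO-referenced bidirectional fitting.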

Assay [8] has as its target human CYP2A6, CYP2A6 (gene 1548) (UniProt P11509). In words: NVS_ADME_hCYP2A6: NovaScreen (NVS) CYP450-related Enzyme Activity (ADME) Assay for human CYP2A6 (AID 2283099; active means hit-call score of the fitted dose curve at least 0.9, where 1 is the maximum). Put shortly: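 Recombinant human CYP2A6 from insect cells was incubated with chemical for 0.5 h and activity read by fluorescence. Single-concentration duplicates at 10 uM preceded concentration-response testing to 20 uM, with activity referenced to acetonitrile.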

Assay [9] deals with Cytochrome P450 2C19 (Homo sapiens) (UniProt P33261). Description: NVS_ADME_hCYP2C19: NovaScreen (NVS) CYP450-related Enzyme Activity (ADME) Assay for human CYP2C19 (AID 2283113; active means hit-call score of the fitted dose curve at least 0.9, where 1 is the maximum;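 on AC50: potency for inhibition seen as loss of fluorescent signal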). In outline: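 Chemicals first screened in duplicate at 10 uM against recombinant human enzyme produced in insect cells; confirmed actives then run as concentration series. Fluorogenic substrate turnover read by fluorescence after 1 h, normalised to acetonitrile.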

Assay [10] concerns the target human CYP1A1, CYP1A1 (gene 1543) (UniProt P04798). In words: NVS_ADME_hCYP1A1: NovaScreen (NVS) CYP450-related Enzyme Activity (ADME) Assay for human CYP1A1 (AID 2283100; active means hit-call score of the fitted dose curve at least 0.9, where 1 is the maximum). In outline:
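Compounds first went through duplicate single-concentration testing at 10 uM against purified CYP1A1. Those passing a threshold such as 30% inhibition entered singleton dose-response, highest concentration 20 uM. Signal was fluorescence measured after 1 hour.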

The target in assay [11] is human CYP2B6, CYP2B6 (gene 1555) (UniProt P20813). In words: NVS_ADME_hCYP2B6: NovaScreen (NVS) CYP450-related Enzyme Activity (ADME) Assay for human CYP2B6 (AID 2283101; active means hit-call score of the fitted dose curve at least 0.9, where 1 is the maximum). Put shortly: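 Recombinant human CYP2B6 with fluorogenic substrate, read by fluorescence intensity 1 h after dosing. Primary screen in duplicate at 10 uM, actives followed in concentration series; signal loss relative to acetonitrile control.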

In assay [12] the target is human CYP2C9, CYP2C9 (gene 1559) (UniProt P11712). In words: NVS_ADME_hCYP2C9: NovaScreen (NVS) CYP450-related Enzyme Activity (ADME) Assay for human CYP2C9 (AID 2283108; active means hit-call score of the fitted dose curve at least 0.9, where 1 is the maximum). In outline:
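Fluorescence readout of CYP2C9 activity (SF9-expressed human enzyme) at 0.75 h. The primary screen used 10 uM in duplicate, with concentration-response follow-up for actives; acetonitrile was the negative control.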

In assay [13] the target is Cytochrome P450 3A4 (Homo sapiens) (UniProt P08684). Description: NVS_ADME_hCYP3A4: NovaScreen (NVS) CYP450-related Enzyme Activity (ADME) Assay for human CYP3A4 (AID 2283110; active means hit-call score of the fitted dose curve at least 0.9, where 1 is the maximum). Put shortly: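 Compounds were first screened in duplicate at 10 uM against recombinant CYP3A4 produced in insect cells, then actives were run in concentration series. Enzyme activity was measured by fluorescence after 0.33 hour, with acetonitrile as baseline.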

For assay [14], the target named is human CYP1A2, CYP1A2 (gene 1544) (UniProt P05177). In words: NVS_ADME_hCYP1A2: NovaScreen (NVS) CYP450-related Enzyme Activity (ADME) Assay for human CYP1A2 (AID 2283102; active means hit-call score of the fitted dose curve at least 0.9, where 1 is the maximum;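 further: potency for inhibition since loss of fluorescence marks reduced CYP1A2 activity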). Put shortly:
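Compounds were tested at 10 uM in duplicate against recombinant CYP1A2 produced in insect cells. Enzyme activity was measured by fluorescence 0.5 h after dosing, with loss of signal versus acetonitrile control. Active compounds were re-tested in concentration series.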

The target in assay [15] is rat CYP2A1, Cyp2a1 (gene 24894) (UniProt P11711). In words: NVS_ADME_rCYP2A1: NovaScreen (NVS) CYP450-related Enzyme Activity (ADME) Assay for rat CYP2A1 (AID 2283114). Put shortly:
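Recombinant rat CYP2A1, cell-free, fluorogenic substrate turnover read by fluorescence intensity 0.75 h after dosing. Primary screen at 10 uM in duplicate; actives rerun as concentration-response up to 20 uM; loss of signal versus acetonitrile control.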

The target of assay [16] is human CYP2D6, CYP2D6 (gene 1565) (UniProt P10635). Description: NVS_ADME_hCYP2D6: NovaScreen (NVS) CYP450-related Enzyme Activity (ADME) Assay for human CYP2D6 (AID 2283107; active means hit-call score of the fitted dose curve at least 0.9, where 1 is the maximum). Put shortly:
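Compounds were first tested in duplicate at 10 uM against recombinant enzyme produced in insect cells, with substrate turnover measured by fluorescence after 1 hour. Decreased signal, referenced to acetonitrile vehicle, was taken as reduced enzyme activity. Active chemicals went on to concentration-response testing.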

Records with an inconclusive call do not appear. Activity calls are given as the source filed them. How the source made its calls, unless noted: active means hit-call score of the fitted dose curve at least 0.9, where 1 is the maximum; inactive means score below 0.9.

Broadly, the AC50 is the midpoint of the concentration-response curve, whichever way the signal moves.

Sequence of human CYP2C9, CYP2C9 (gene 1559) (P11712 whole entry, looked up): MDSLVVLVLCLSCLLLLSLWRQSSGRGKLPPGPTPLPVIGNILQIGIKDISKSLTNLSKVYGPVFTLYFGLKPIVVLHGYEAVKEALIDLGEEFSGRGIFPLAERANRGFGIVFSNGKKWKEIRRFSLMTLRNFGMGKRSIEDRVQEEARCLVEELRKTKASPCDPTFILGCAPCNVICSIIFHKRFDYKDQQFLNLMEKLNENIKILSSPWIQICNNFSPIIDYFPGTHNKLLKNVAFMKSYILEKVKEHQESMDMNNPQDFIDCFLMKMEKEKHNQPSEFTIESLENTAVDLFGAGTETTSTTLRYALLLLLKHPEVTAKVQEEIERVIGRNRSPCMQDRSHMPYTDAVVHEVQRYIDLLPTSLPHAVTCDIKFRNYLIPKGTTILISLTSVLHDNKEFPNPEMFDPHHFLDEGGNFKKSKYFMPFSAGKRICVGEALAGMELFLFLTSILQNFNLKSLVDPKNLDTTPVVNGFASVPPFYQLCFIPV
Sequence of E-selectin (Homo sapiens) (P16581 whole entry, looked up): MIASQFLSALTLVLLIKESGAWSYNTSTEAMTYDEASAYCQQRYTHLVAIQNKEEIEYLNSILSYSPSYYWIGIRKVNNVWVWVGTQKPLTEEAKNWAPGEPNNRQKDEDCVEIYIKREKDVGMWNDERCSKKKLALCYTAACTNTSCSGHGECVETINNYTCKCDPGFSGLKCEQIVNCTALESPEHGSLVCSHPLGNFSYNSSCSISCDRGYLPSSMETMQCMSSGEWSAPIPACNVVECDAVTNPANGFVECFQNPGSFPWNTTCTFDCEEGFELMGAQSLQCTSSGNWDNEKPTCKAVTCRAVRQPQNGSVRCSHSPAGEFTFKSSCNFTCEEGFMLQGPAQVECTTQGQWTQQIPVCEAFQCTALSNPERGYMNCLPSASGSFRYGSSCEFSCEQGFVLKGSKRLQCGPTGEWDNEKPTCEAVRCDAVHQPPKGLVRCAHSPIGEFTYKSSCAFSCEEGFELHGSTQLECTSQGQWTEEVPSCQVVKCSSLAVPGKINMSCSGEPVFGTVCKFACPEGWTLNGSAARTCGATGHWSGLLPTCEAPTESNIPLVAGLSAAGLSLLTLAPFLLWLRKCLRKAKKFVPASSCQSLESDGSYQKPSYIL
Sequence of human CYP2A6, CYP2A6 (gene 1548) (P11509 whole entry, looked up): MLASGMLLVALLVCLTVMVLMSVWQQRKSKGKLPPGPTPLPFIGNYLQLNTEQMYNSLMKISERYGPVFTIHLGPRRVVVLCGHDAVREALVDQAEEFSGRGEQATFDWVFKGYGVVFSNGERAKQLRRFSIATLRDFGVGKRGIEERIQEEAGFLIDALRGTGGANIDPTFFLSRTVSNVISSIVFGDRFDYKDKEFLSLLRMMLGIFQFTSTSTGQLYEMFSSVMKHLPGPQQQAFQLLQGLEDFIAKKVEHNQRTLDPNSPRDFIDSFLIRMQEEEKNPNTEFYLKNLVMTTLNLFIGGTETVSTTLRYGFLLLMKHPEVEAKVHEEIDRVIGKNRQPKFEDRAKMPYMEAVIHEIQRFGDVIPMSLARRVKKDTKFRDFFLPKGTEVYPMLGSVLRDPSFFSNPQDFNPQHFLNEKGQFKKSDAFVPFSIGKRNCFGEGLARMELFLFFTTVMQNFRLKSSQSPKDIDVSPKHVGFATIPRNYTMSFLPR
Sequence of human CYP2B6, CYP2B6 (gene 1555) (P20813 whole entry, looked up): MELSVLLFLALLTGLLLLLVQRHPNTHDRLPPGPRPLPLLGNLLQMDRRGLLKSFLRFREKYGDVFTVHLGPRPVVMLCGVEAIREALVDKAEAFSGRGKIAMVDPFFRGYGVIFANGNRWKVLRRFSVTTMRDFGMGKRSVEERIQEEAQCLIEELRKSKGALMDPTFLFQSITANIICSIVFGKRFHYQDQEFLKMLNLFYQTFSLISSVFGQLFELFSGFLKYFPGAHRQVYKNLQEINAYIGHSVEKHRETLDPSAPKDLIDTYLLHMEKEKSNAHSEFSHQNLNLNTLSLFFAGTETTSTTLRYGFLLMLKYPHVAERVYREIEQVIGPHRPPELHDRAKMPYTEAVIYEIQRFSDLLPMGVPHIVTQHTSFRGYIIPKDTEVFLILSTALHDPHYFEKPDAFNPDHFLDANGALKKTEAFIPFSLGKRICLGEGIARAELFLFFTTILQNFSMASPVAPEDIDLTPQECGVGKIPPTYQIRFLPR
Sequence of human CYP1A2, CYP1A2 (gene 1544) (P05177 whole entry, looked up): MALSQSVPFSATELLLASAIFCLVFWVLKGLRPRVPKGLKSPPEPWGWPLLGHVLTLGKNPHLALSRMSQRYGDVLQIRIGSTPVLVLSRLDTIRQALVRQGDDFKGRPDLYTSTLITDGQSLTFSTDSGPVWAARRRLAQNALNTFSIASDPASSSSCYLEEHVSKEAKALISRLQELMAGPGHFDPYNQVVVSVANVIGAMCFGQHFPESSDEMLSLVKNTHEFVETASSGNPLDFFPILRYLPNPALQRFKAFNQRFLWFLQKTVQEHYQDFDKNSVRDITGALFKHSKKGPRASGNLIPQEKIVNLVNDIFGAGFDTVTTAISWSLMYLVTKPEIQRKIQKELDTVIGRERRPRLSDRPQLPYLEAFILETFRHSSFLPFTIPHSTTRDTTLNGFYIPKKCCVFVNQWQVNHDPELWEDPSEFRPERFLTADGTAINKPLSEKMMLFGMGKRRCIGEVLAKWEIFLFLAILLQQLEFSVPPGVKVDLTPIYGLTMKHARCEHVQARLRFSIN
Sequence of human CYP1A1, CYP1A1 (gene 1543) (P04798 whole entry, looked up): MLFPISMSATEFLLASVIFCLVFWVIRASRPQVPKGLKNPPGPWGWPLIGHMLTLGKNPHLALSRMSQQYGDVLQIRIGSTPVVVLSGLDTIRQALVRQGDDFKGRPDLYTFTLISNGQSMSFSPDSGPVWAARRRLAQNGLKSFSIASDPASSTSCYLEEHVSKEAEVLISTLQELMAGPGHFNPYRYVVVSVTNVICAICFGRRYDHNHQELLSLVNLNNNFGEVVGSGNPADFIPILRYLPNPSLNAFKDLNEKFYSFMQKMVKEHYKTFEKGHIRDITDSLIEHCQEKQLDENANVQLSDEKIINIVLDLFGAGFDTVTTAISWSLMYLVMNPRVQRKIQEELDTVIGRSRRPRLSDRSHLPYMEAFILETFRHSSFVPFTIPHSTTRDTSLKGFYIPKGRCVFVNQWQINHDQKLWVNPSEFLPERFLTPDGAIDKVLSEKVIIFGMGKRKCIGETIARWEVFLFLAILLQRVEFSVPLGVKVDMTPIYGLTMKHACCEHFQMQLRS
Sequence of Cytochrome P450 3A4 (Homo sapiens) (P08684 whole entry, looked up): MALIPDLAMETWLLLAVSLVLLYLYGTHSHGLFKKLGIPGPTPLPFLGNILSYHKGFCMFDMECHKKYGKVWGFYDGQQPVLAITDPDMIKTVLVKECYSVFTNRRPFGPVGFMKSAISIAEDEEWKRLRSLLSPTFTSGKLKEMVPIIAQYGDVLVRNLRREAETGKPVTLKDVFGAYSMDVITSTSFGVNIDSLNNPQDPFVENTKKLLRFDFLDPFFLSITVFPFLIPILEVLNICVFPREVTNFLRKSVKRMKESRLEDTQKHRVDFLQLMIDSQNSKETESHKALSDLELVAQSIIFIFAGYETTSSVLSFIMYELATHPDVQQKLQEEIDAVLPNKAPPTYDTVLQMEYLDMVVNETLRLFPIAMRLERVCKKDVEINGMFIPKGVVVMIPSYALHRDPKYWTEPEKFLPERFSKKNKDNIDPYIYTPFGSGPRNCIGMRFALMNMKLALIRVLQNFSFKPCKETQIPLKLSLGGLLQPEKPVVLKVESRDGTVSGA
Sequence of rat CYP2A1, Cyp2a1 (gene 24894) (P11711 whole entry, looked up): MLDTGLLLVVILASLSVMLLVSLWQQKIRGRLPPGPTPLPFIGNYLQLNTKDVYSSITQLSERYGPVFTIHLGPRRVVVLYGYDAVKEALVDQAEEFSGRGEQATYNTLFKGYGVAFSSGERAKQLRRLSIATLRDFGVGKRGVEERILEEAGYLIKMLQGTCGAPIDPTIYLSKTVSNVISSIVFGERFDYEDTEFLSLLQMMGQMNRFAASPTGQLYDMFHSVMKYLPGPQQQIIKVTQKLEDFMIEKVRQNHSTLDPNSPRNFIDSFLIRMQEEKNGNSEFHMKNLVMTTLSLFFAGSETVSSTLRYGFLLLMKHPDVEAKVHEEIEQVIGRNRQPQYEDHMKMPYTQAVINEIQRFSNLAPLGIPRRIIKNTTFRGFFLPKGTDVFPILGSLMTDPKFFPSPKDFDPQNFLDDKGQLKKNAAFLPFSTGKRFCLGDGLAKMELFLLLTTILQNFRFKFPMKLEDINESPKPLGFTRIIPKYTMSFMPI
Sequence of human CYP2D6, CYP2D6 (gene 1565) (P10635 whole entry, looked up): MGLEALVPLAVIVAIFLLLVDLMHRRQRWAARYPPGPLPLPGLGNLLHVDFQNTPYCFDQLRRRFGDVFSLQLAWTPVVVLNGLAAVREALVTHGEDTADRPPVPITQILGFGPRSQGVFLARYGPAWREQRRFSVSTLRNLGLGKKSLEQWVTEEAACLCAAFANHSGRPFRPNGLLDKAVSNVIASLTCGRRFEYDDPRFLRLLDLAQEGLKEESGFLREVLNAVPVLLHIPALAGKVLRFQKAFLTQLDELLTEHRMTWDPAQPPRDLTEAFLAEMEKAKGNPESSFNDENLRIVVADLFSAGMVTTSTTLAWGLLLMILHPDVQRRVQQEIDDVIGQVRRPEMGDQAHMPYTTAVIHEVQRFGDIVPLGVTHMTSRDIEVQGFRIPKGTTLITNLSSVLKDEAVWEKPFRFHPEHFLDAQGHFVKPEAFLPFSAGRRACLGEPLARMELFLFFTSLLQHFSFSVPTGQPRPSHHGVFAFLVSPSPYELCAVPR

For the molecule `O=C(O)C(F)(F)OC(F)(F)C(F)(F)OC(F)(F)F`, the result in assay [1], in assay [2], in assay [3], in [4], in assay [5] and in assay [6] was inactive. In assay [7], the result was inactive.
As to `Nc1ccc(Cl)cc1`, the result in [1], in assay [2], in [3], in assay [4], in assay [5] and in assay [6] was inactive. Also, the result in assay [7] was inactive.
Take `COP(=O)(CCC(=O)NCO)OC`: the outcome in assay [1], in [2], in assay [3], in [4], in assay [5] and in assay [6] was inactive. In [7], the result was inactive.
Consider `c1cc2c3c(cccc3c1)CC2`, for which the result in [1], in assay [2], in [3], in assay [4], in assay [5] and in assay [6] was inactive. Moreover, the result in assay [7] was inactive.
Consider `O=C(O)C1C(C(=O)O)C2(Cl)C(Cl)=C(Cl)C1(Cl)C2(Cl)Cl` (configuration not stated), for which the outcome in assay [1], in [2], in assay [3], in assay [4], in assay [5] and in assay [6] was inactive. Moreover, the result in assay [7] and in [8] was inactive.
Turning to `Cc1ccc(N)cc1N`, the outcome in [1], in assay [2], in [3], in [4], in [5] and in [6] was inactive. Also, the outcome in [7] and in assay [8] was inactive.
Consider `CC(Cc1ccc(OCC(=O)O)cc1)NCC(O)c1csc(C(F)(F)F)n1` (configuration not stated), for which the outcome in [1], in [2], in assay [3], in [4], in assay [5] and in assay [6] was inactive. The outcome in assay [7] and in assay [9] was inactive.
In the case of `Cc1ccc(O)cc1C`, the outcome in assay [1], in assay [2], in assay [3], in assay [5], in assay [6] and in assay [7] was inactive.
Regarding `CSC(C)(C)C=NO`, the outcome in assay [1], in [2], in assay [3], in assay [4], in [5] and in assay [6] was inactive. Besides, the result in assay [7], in [10], in assay [11], in assay [12], in assay [13] and in assay [9] was inactive.
On to `CO/N=C(/C(=O)OC)c1ccccc1COc1ccccc1C`, for which the AC50 was 9.98 µM (active) in assay [14], 6.5 µM (active) in assay [12], 2.85 µM (active) in [9] and 4.24 µM (active) in [15].
As for `ClC1=C(Cl)C2(Cl)C3C(Cl)C(Cl)CC3C1(Cl)C2(Cl)Cl` (configuration not stated), the AC50 in assay [1] is 33.6 µM (active); in assay [2], 32.3 µM (active); in [3] it was 34.4 µM (active); in assay [4] it was 13.8 µM (active); in [5] it was 34.7 µM (active); in [6] it was 7.61 µM (active). Further, the values for the AC50 in assay [7], in [11] and in assay [9] were 31.1 µM (active), 5.2 µM (active) and 6.11 µM (active), respectively.
For the molecule `O=S1(=O)OCC2C(CO1)C1(Cl)C(Cl)=C(Cl)C2(Cl)C1(Cl)Cl` (configuration not stated), the outcome in assay [1], in [2], in [3], in [4], in assay [5] and in assay [6] was inactive. Besides, in assay [7], the result was inactive. Besides, the AC50 in [9] is 2.43 µM (active).
Take `Nc1ccc2ccccc2c1`: the outcome in assay [1], in assay [3], in assay [4], in assay [5], in [6] and in assay [7] was inactive. In addition, in assay [8], the result was inactive. The AC50 in assay [2] is 4.16 µM (active); in [11] it was 1.45 µM (active); in [14], 7.68 µM (active); in assay [9], 2.58 µM (active).
As to `CCC(C)(C)c1ccc(O)cc1`, the outcome in assay [1], in [2], in assay [3], in assay [4], in assay [5] and in assay [6] was inactive. Moreover, the outcome in [7] and in assay [8] was inactive. Moreover, the half-maximal activity concentration (AC50) in assay [11] is 10 µM (active).
In the case of `Cc1ccc2c(c1N)C(=O)c1ccccc1C2=O`, the outcome in assay [1], in [2], in assay [3], in assay [4], in assay [5] and in assay [6] was inactive. Moreover, the outcome in assay [7] and in [13] was inactive. Also, the AC50 in assay [16] is 5 µM (active); in assay [12] it was 0.0118 µM (active); in assay [9], 3.02 µM (active).
Take `c1ccc2c(c1)Nc1ccccc1S2`: the result in assay [1], in assay [2], in assay [3], in assay [5] and in assay [7] was inactive. Also, the AC50 was 2.19 µM (active) in [4]; 20 µM (active) in [6]; 1.45 µM (active) in assay [14]; 6.5 µM (active) in assay [12]; 6.45 µM (active) in [9].
For the molecule `CCCCN(CCCC)SN(C)C(=O)Oc1cccc2c1OC(C)(C)C2`, the AC50 in [1] is 37 µM (active); in [2], 32.6 µM (active); in assay [3], 32.1 µM (active); in assay [4], 25 µM (active); in [5], 33 µM (active); in assay [6], 9.37 µM (active). The AC50 in [7] is 24 µM (active); in assay [12], 16.8 µM (active). Also, the molecule was classed as inactive in assay [10] and in [9].

The values above are taken from PubChem BioAssay (EPA / NIEHS).
